Screening data (PubChem)
Glioma ERSR ind: inducers of ER stress response in human glioma cells; U87-MG GRP78 promoter luciferase reporter, 16 h; 420,000 compounds, 0.02% hits; Potency, µM, inactives show at the highest dose activation, usual class: activators; AID 602332; active = well fitted activation curve with a large enough effect; inconclusive = small, poorly fitted or top-dose-only effect; inactive = no such curve, though single readings can be large or run the other way; note: potency is the fitted concentration of half-maximal effect; series mostly up to about 76 µM; % of control where 0% means no effect; nearly all actives have a fitted effect of over 35% in size
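ERSR induction read as luciferase luminescence (Bright-Glo, 10 min at room temperature) in stably transfected human U87-MG glioma cells exposed to compounds for 16 h, using GRP78 as sensor.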
TRHR agonist: activates the human TRH receptor. 360,000 compounds, 0.18% hits. AID 493084. activation, % at 2 µM. P34981. TRHR cells, calcium flux fluo-8, FDSS agonist mode; in the data active = activation above about 30%; note: 0% is about no effect
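TRHR-expressing cells, plated overnight in medium with 10% serum, were loaded with fluo-8 calcium dye at room temperature. After a 10 s baseline, library compound was pin-added and calcium release was recorded kinetically (ex 480/em 530) as agonist response.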
TRHR enhancer: allosterically enhances the human TRH receptor; P34981; TRHR cells, fluo-8 calcium fluorescence, EC20 TRH enhancement; enhancement, % at 2 µM; 360,000 compounds, 0.66% hits; in the data active = enhancement above about 30%; note: 0% is about no effect
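Enhancer read-out: after compound pinning and an initial kinetic agonist-mode read, an EC20 of TRH (10 nM final) was injected and fluo-8 calcium signal (Ex 480/Em 530) followed at 1 s/cycle for 100 cycles in TRHR-expressing cells.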
TRPML1 inh: inhibitors of human TRPML1 channel; 390,000 compounds, 0.02% hits; TRPML1-inducible cells, Ca2+ dye fluorescence, FDSS; hits give low values; inhibition of EC80 agonist-evoked calcium signal; activity change, negative = inhibition, % (no concentration beside the values); Q9GZU1; AID 624415; in the data active = activity change below about -50%; inconclusive = between about -30% and that limit;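 note: stimulus is agonist 54-4 at its EC80 concentration; % is set by controls: 0 for no effect and ±100 for the full control effect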
Target sequence (Q9GZU1 whole entry, looked up): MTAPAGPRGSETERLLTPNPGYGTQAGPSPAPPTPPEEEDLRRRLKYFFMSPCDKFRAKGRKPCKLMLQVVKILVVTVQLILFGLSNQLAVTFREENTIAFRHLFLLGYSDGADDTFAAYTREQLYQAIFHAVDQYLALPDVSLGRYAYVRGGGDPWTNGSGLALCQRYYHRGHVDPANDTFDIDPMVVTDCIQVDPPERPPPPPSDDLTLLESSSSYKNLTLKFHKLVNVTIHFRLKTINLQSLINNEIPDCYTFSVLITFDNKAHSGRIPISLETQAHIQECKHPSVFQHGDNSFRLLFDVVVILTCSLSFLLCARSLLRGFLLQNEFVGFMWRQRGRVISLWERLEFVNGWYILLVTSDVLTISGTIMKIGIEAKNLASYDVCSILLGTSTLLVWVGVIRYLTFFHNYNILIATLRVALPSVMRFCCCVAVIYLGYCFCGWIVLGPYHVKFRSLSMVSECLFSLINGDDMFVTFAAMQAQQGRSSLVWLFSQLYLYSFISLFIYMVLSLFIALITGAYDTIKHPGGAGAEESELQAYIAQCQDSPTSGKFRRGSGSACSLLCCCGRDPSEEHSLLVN
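Tet-induced TRPML1-DL cells loaded with Ca8 no-wash calcium dye were read kinetically on FDSS. Compound addition was followed by EC80 agonist 54-4 (4 uM final); inhibition was read over 110 s.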
TRPML1 agonist: agonists of human TRPML1 channel. TRPML1-expressing cells, Ca2+ dye fluorescence, FDSS. activation, % (concentration not given with the values). 410,000 compounds, 0.12% hits. Q9GZU1; in the data active = activation above about 50%; inconclusive = mostly about 30% to 49%; note: 0% is about no effect
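Calcium fluorescence on an FDSS kinetic reader gave the read-out. Tet-induced TRPML1-DL cells were plated overnight, dye-loaded (Ca8 with quencher, 45-90 min, room temperature, dark), then read 110 s after compound addition, and again 110 s after 4uM final 54-4 (EC80).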
* marks the source's active call; other numbers are inactive results; ? = inconclusive; / = not tested or not shown; ! = a repeat was not active. Compounds with a hit are over-represented: about 0.8% of the library has one in this group of screens.

SMILES	Glioma ERSR ind	TRHR agonist	TRHR enhancer	TRPML1 inh	TRPML1 agonist
Cc1cc2c(s1)c1cnn(Cc3cc(F)cc(F)c3)c(=O)c1n2C	/	-0.3	2.4	/	/
CC1(C)CC(NCCN2CCN(C3=CC(=C(C#N)C#N)CC(C)(C)C3)CC2)=CC(=C(C#N)C#N)C1	-2.2%	0.0	2.3	16.5	1.3
Cc1occc1-c1nnc(SCC(=O)Nc2ccccn2)o1	2.5%	-0.1	38.8*	-0.5	-0.4
OCC1(Cc2ccccc2F)CCCN(Cc2c(F)ccc(F)c2F)C1 (configuration not stated)	-3.5%	0.1	30.5*	2.3	-0.6
COc1cccc(-n2c(=O)c3ccccc3n3c(=S)[nH]nc23)c1	-4.7%	0.3	27.2	-50.7*	-0.7
O=C(NCc1ccccc1)C1CCCN1S(=O)(=O)c1ccc(F)cc1 (configuration not stated)	-3.3%	-1.9	-0.3	4.8	0.5
CNC(=O)c1c(NC(=O)c2ccc(S(=O)(=O)N3CCCc4ccccc43)cc2)sc2c1CCN(C)C2	-2.7%	17.8	33.7*	-15.1	14.4
Fc1ccccc1-c1nnc2ccc3ccccc3n12	-5.5%	-0.5	36.4*	-4.6	-0.6
O=C(CN1CCOCC1)Nc1cc(C(F)(F)F)ccc1Cl	-2.1%	-1.6	-2.4	-6.8	-0.7
O=C(CCn1nnc2ccccc21)Nc1nnc(-c2ccccc2F)s1	-6.5%	0.3	-4.2	-16.3	-0.4
Cc1cnc(C(=O)OCC(=O)Nc2ccc(C)c(S(=O)(=O)N3CCCCCC3)c2)cn1	-4.1%	-0.5	33.0*	16.5	3.0
COc1ccc(CNC(=O)CN(C)S(=O)(=O)c2ccc3[nH]c4c(c3c2)CCCC4)cc1	-5.3%	0.5	46.6*	49.4	3.7
CCOC(=O)/C(=C/C=C1\Sc2cc(C)c(C)cc2N1CC)C(C)=O	-0.2%	249.5*	21.5	-2.6	89.8*
Cc1c(C)c2ccc(OCC(=O)N[C@@H](Cc3ccccc3)C(=O)O)cc2oc1=O	-2.9%	-0.1	9.8	-0.7	1.3
COc1cc(/C=C2/SC(=S)N(Cc3ccccc3)C2=O)ccc1O	8.1%	39.4*	6.8	4.0	?
Cc1nc2sccn2c1CN1CCOc2ccc(CN3C[C@@H](C)O[C@@H](C)C3)cc2C1	-0.8%	/	/	/	/
CCO[C@@H]1OC(C(=O)N2CCN(C)CC2)=C[C@H](C(C)(C)C)[C@H]1CCCO	-3.6%	0.5	35.4*	32.0	-0.2
CCc1ccc(-n2c(=O)c3ccccc3n3c(=S)[nH]nc23)cc1	-1.1%	1.4	6.7	16.5	1.5
O=C1NCCNC1(c1c[nH]c2ccccc12)C(F)(F)F (configuration not stated)	-2.0%	0.0	4.4	54.7	-0.2
Cc1cccc(NC(=O)CSc2nnc(-c3ccco3)o2)c1C	0.0%	-0.5	-3.2	-4.0	-1.5
CN1CCN(C2=CC3=CC(=C(C#N)C#N)CCC3CC2)CC1 (configuration not stated)	-5.0%	315.0*	17.2	-70.7*	139.9*
CC(=O)c1ccc(F)c(-c2cc(C)cc3c2OC(CNC(=O)Cc2ccc4c(c2)OCO4)C3)c1 (configuration not stated)	-4.5%	/	/	/	/
COc1ccc(-c2cc(C(=O)Nc3cc(OC)c(OC)c(OC)c3)no2)cc1OC	-4.5%	-0.4	38.8*	11.6	0.9
Cc1ccc(S(=O)(=O)CC2CSc3nnc(C)c(=O)n32)cc1 (configuration not stated)	-7.7%	0.4	-0.6	-10.0	2.8
COc1ccc(C(=O)NC2CCCCCC2)cc1OC1CCN(C(C)=O)CC1	-1.8%	-0.1	3.1	42.0	-0.5
SMILES	Glioma ERSR ind	TRHR agonist	TRHR enhancer	TRPML1 inh	TRPML1 agonist
Cc1cnc(-n2ncc(C(=O)N(C)CCc3ccccn3)c2-c2cccs2)nc1-c1ccc(F)cc1	-3.4%	/	/	/	/
O=C(CNC(=O)c1ccc(S(=O)(=O)N2CCCC2)cc1)N/N=C/c1ccccc1Cl	-2.8%	-1.0	0.6	-8.4	0.3
COCC(=O)Nc1cc(C(=O)N2CCc3c(Cl)cccc3C2)c2c(c1)nc(-c1ccncc1)n2C	-5.5%	/	/	/	/
Cc1ccc(C)n1CCN1CCN(CC(=O)Nc2cc(C(F)(F)F)ccc2Cl)CC1	/	0.0	55.1*	/	/
Cc1c(Cl)cccc1N1CC(C)(C)C1=O	-7.6%	-1.4	0.9	-17.3	51.9*
CCC1CCCCN1C(=O)CCn1ccnc1 (configuration not stated)	-2.7%	-0.3	32.5*	19.6	3.4
O=C(Cn1ccc2cc(S(=O)(=O)N3CCCCCC3)ccc21)NCCc1ccccc1Cl	-3.1%	0.6	1.5	1.2	2.5
Cc1nn(-c2ccccc2)c(C)c1CC(=O)NCC1Cc2cc(-c3cncnc3)ccc2O1 (configuration not stated)	-2.9%	/	/	/	/
COc1cc(CN2CCNC(=O)C2CC(=O)NC2CCCCC2)cc(OC)c1 (configuration not stated)	-3.0%	0.3	18.8	-10.3	0.0
C=CCn1c(CCc2ccccc2)nnc1SCC(N)=O	-1.6%	-0.1	32.3*	-8.4	2.2
COC(=O)c1cc(CNC(=O)c2ccc3ccccc3n2)cc(NC(=O)c2cccc(OC)c2)c1	-2.8%	/	/	/	/
CC(=O)N(Cc1ccc2c(c1)OCO2)Cc1cc2ccc(C)cc2nc1-c1cccc(C)c1	-5.7%	/	/	/	/
CCC1CN(CCNC(=O)c2ccc3c(c2)OCO3)Cc2cc(OC)ccc2O1 (configuration not stated)	-3.0%	/	/	/	/
Cc1cc(C)n(-c2nc(SCCN(C)C)c3c4c(sc3n2)CCCC4)n1	0.4%	0.1	37.8*	1.0	-0.1
C[N+](C)(C)CCOP(=O)(O)OP(=O)([O-])OCC1OC(n2ccc(N)nc2=O)[C@H](O)[C@@H]1O (some centres not stated)	-2.4%	/	/	/	/
COc1ccc(-c2nc(N3CCN(S(=O)(=O)c4ccccc4)CC3)c3ccccc3n2)cc1	-2.8%	-0.4	-3.7	16.6	0.3
Cc1cc(C)c(-c2cc(C(=O)Nc3cc(C)ccc3C)[nH]n2)c(O)c1	18.5%	0.0	32.7*	-11.6	1.2
O=C(O)CN1C(=O)/C(=C/c2ccc(-c3cccc(Cl)c3)o2)SC1=S	/	2.1	32.0*	/	/
CN(Cc1cnn(C)c1)Cc1nc(-c2ccc(Cl)cc2)no1	1.7%	0.9	0.4	-19.7	0.0
O=C(c1cccc2ccccc12)C1CCCN(C(=O)CCN2CCCO2)C1 (configuration not stated)	0.7%	-0.9	38.1*	1.0	0.5
Cn1nc(C(F)(F)F)c2cc(NC(=O)OCc3ccc(F)cc3)sc21	-4.0%	-0.1	0.8	13.3	1.8
Cc1nc2sc(C(c3ccco3)N3CC(C)OC(C)C3)c(O)n2n1 (configuration not stated)	-3.1%	-0.2	30.9*	11.2	0.2
CCOc1ccccc1OCC(=O)OCC(=O)NNC(=O)c1ccc([N+](=O)[O-])cc1	-5.0%	-0.1	30.1*	8.8	1.3
